# In PubChem BioAssay AID1508601 (ICCB-Longwood Screening Facility, Harvard Medical School, 2020):
# Screen size: about 5,700 compounds; about 85 (1%) were called active. Rule as the data show it: active = p53-positive nuclei above about 36% (passing the limit was not always enough); inactive = the rest. The entries come from a sample that favours actives as a whole.
# What was measured:
# [1] = nuclear p53 accumulation, HPV+ cells – imaging, p53-positive nuclei imaging, 24 h, 48 h (AID 1508601); details: 24/48 h
# [2] = biological target: Cellular tumor antigen p53 (Homo sapiens) (UniProt P04637); test: as above; details: 24/48 h, stronger effect = higher value
# [3] = measured here: cell number at 24 h, Library stock concentration: 80 uM
# [4] = measured here: cell number at 24 h, Library stock concentration: 400 uM
# [5] = measured here: cell number at 24 h, Library stock concentration: 2 mM
# [6] = measured here: cell number at 24 h, Library stock concentration: 10 mM
# [7] = measured here: cell number at 48 h, Library stock concentration: 80 uM
# [8] = measured here: cell number at 48 h, Library stock concentration: 400 uM
# [9] = measured here: cell number at 48 h, Library stock concentration: 2 mM
# [10] = measured here: cell number at 48 h, Library stock concentration: 10 mM
# [11] = Library stock concentration: 80 uM
# [12] = Library stock concentration: 400 uM
# [13] = Library stock concentration: 2 mM
# [14] = Library stock concentration: 10 mM
# [15] = measured here: p53 positive nuclei at 24 h, Library stock concentration: 80 uM
# [16] = measured here: p53 positive nuclei at 24 h, Library stock concentration: 400 uM
# [17] = measured here: p53 positive nuclei at 24 h, Library stock concentration: 2 mM
# [18] = measured here: p53 positive nuclei at 24 h, Library stock concentration: 10 mM
# [19] = measured here: cell number at 24 h, concentration not given here
# [20] = measured here: cell number at 48 h, concentration not given here
# [21] = measured here: p53 positive nuclei at 24 h, concentration not given here
# Sequence of Cellular tumor antigen p53 (Homo sapiens) (P04637 whole entry, looked up): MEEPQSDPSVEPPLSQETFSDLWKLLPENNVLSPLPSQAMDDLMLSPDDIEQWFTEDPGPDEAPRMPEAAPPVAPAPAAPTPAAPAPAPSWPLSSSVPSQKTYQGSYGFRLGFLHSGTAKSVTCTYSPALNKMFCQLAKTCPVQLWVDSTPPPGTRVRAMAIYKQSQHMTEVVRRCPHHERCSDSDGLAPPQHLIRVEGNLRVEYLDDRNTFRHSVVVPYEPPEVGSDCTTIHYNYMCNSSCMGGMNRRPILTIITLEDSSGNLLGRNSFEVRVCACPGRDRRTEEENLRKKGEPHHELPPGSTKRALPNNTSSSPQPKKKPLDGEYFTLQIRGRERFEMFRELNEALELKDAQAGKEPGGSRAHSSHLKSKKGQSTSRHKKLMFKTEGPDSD
structure (smiles),measurement,setting,value
O=C1SC(=Cc2ccc(OCc3cccc(B(O)O)c3)cc2)C(=O)N1Cc1ccc(F)cc1,"nuclei count, normalised",[1]; [3],110%
same,"nuclei count, normalised",[1]; [4],108%
same,"nuclei count, normalised",[1]; [5],110%
same,"nuclei count, normalised",[1]; [6],110%
same,"nuclei count, normalised",[1]; [7],102%
same,"nuclei count, normalised",[1]; [8],102%
same,"nuclei count, normalised",[1]; [9],109%
same,"nuclei count, normalised",[1]; [10],113%
same,"p53-positive nuclei, normalised",[2]; [11],0.073% (inactive)
same,"p53-positive nuclei, normalised",[2]; [12],0.243% (inactive)
same,"p53-positive nuclei, normalised",[2]; [13],0.131% (inactive)
same,"p53-positive nuclei, normalised",[2]; [14],-0.221% (inactive)
same,"p53-positive nuclei, normalised",[2]; [15],0.0618%
same,"p53-positive nuclei, normalised",[2]; [16],0.065%
same,"p53-positive nuclei, normalised",[2]; [17],0.123%
same,"p53-positive nuclei, normalised",[2]; [18],-0.0586%
CCN(CC)c1ccc(C=NNC(=O)c2ccc(O)cc2)cc1,"nuclei count, normalised","[1]; measured here: cell number at 24 h, Library stock concentration: 46 uM",111%
same,"nuclei count, normalised","[1]; measured here: cell number at 24 h, Library stock concentration: 278 uM",117%
same,"nuclei count, normalised","[1]; measured here: cell number at 24 h, Library stock concentration: 1.67 mM",121%
same,"nuclei count, normalised",[1]; [6],79.3%
same,"nuclei count, normalised","[1]; measured here: cell number at 48 h, Library stock concentration: 46 uM",116%
same,"nuclei count, normalised","[1]; measured here: cell number at 48 h, Library stock concentration: 278 uM",118%
same,"nuclei count, normalised","[1]; measured here: cell number at 48 h, Library stock concentration: 1.67 mM",118%
same,"nuclei count, normalised",[1]; [10],83.6%
same,"p53-positive nuclei, normalised",[2]; Library stock concentration: 46 uM,-0.325% (inactive)
same,"p53-positive nuclei, normalised",[2]; Library stock concentration: 278 uM,-0.186% (inactive)
same,"p53-positive nuclei, normalised",[2]; Library stock concentration: 1.67 mM,-0.0464% (inactive)
same,"p53-positive nuclei, normalised",[2]; [14],1.02% (inactive)
same,"p53-positive nuclei, normalised","[2]; measured here: p53 positive nuclei at 24 h, Library stock concentration: 46 uM",-0.151%
same,"p53-positive nuclei, normalised","[2]; measured here: p53 positive nuclei at 24 h, Library stock concentration: 278 uM",-0.0898%
same,"p53-positive nuclei, normalised","[2]; measured here: p53 positive nuclei at 24 h, Library stock concentration: 1.67 mM",0.0252%
same,"p53-positive nuclei, normalised",[2]; [18],0.906%
Nc1ccc(C(=O)O)c(O)c1 (tested in a mixture with another compound),"nuclei count, normalised",[1]; [19],95.8%
same,"nuclei count, normalised",[1]; [20],101%
same,"p53-positive nuclei, normalised",[2]; concentration not given here,0.284% (inactive)
same,"p53-positive nuclei, normalised",[2]; [21],0.00463%
CCC(C)C(NC(=O)C(C(C)CC)N(C)C(C)=O)C(=O)NC(C(=O)NC(CC(C)C)C(=O)[C@@]1(C)CO1)C(C)O (stereo partly specified),"nuclei count, normalised",[1]; [3],52.8%
same,"nuclei count, normalised",[1]; [4],48.9%
same,"nuclei count, normalised",[1]; [5],47.9%
same,"nuclei count, normalised",[1]; [6],45.3%
same,"nuclei count, normalised",[1]; [7],41.4%
same,"nuclei count, normalised",[1]; [8],39.9%
same,"nuclei count, normalised",[1]; [9],38.3%
same,"nuclei count, normalised",[1]; [10],35.1%
same,"p53-positive nuclei, normalised",[2]; [11],104% (active)
same,"p53-positive nuclei, normalised",[2]; [12],100% (active)
same,"p53-positive nuclei, normalised",[2]; [13],107% (active)
same,"p53-positive nuclei, normalised",[2]; [14],106% (active)
same,"p53-positive nuclei, normalised",[2]; [15],124%
same,"p53-positive nuclei, normalised",[2]; [16],125%
same,"p53-positive nuclei, normalised",[2]; [17],127%
same,"p53-positive nuclei, normalised",[2]; [18],125%
CC(=O)N[C@@H](CC(C)C)C(=O)N1CCC(n2cc(C(C)(C)N)nn2)CC1,"nuclei count, normalised",[1]; [19],104%
same,"nuclei count, normalised",[1]; [20],109%
same,"p53-positive nuclei, normalised",[2]; concentration not given here,-0.0832% (inactive)
same,"p53-positive nuclei, normalised",[2]; [21],0.155%
